Source: PubChem BioAssay (NCI)
The panel holds about 83,000 compounds, 20% with a hit somewhere; the sample as a whole holds those more often.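 Step 1: grow cells in 96-well plates. Step 2: add test compound at a single concentration. Step 3: incubate 48 h. Step 4: record percent growth.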 A number with no mark means an inactive call. Activity calls are given as the source filed them. The calls were made as follows: active = growth percent below 10; inactive = the rest.

Columns and labels:
Assay in all cases: NCI-60 one-dose screen, 48 h (100 = growth as untreated, 0 = no growth, -100 = all killed)
Conditions in all cases: 10 µM unless noted
[1] = system: HCT-15 colon
[2] = system: HT29 colon
[3] = system: SNB-75 CNS
[4] = system: SNB-19 CNS
[5] = system: U251 CNS
[6] = system: PC-3 prostate
[7] = system: SK-MEL-5 melanoma
[8] = system: UACC-62 melanoma
[9] = system: LOX IMVI melanoma
[10] = system: SK-MEL-28 melanoma
[11] = system: EKVX NSCLC
[12] = system: SN12C renal
[13] = system: UO-31 renal
[14] = system: TK-10 renal
[15] = system: ACHN renal
[16] = system: CAKI-1 renal
[17] = system: A498 renal
[18] = system: CCRF-CEM leukemia
[19] = system: MOLT-4 leukemia

Compound | growth [1] | growth [2] | growth [3] | growth [4] | growth [5] | growth [6] | growth [7] | growth [8] | growth [9] | growth [10] | growth [11] | growth [12] | growth [13] | growth [14] | growth [15] | growth [16] | growth [17] | growth [18] | growth [19]
c1cc(OCCN2CCCCC2)cc(-c2n[nH]c3ccc(-c4ncn[nH]4)cc23)c1 | 79.7% | 21% | 46.1% | 86.2% | 84% | 86.9% | 43.4% | 31.9% | 30.8% | 46.5% | 76.7% | 68.2% | 25.1% | 74.5% | 62.7% | 26.6% | 71% | 84.9% | 27%
O=C(Nc1cnn2ccc(N3CCC[C@@H]3c3cc(F)ccc3F)nc12)N1CC[C@H](O)C1 | 92.6% | 74.1% | 29.1% | 92% | 85.7% | 89.4% | 97.8% | 99% | 80.1% | 109% | 99.5% | 81.1% | 82.8% | 99.8% | 103% | 88.3% | 2.72% (active) | 95.5% | 96.8%
O=C(Nc1cccc(Cl)c1)Nc1ncc(CCNc2ncnc3ccsc23)s1 | 22.9% | 19.7% | 25.6% | 64.9% | 38.4% | 8.62% (active) | -52% (active) | -24.7% (active) | 16.4% | 33.5% | 34.5% | 53.7% | 27.5% | 28.9% | 26.8% | 21.7% | 29.3% | 10.1% | -4.94% (active)
O=C(Cc1ccc(/C=C/C(=O)c2ncc[nH]2)cc1)Nc1ccc(Br)cc1 | -5.46% (active) | -21% (active) | 40.5% | 8.45% (active) | -63.5% (active) | 17% | 54.8% | 31% | -65% (active) | 73.4% | 38.6% | 9.91% (active) | -40% (active) | 75.5% | 2.05% (active) | 32.5% | 73.5% | 6.63% (active) | 2.86% (active)
CCNC(=O)Nc1nc2ccc(Oc3ccnc(C(=O)NC)c3)cc2s1 | 52.7% | 29.8% | 77.1% | 81% | 58% | 76.1% | 66.8% | 60% | 70.7% | 80.3% | 85.9% | 91.9% | 88.2% | 86.5% | 96.4% | 92.5% | 69.9% | 62.8% | 47.9%
CC[C@@H]1C(=O)N(C)c2cnc(Nc3ccc(C(=O)NC4CCN(C)CC4)cc3OC)nc2N1C1CCCC1 | 4.6% (active) | -3.91% (active) | -0.626% (active) | 31.3% | 12.7% | 28% | -80.6% (active) | 11.6% | -73.5% (active) | 34.4% | 31.6% | 2.27% (active) | 13.4% | 14.9% | 21.2% | 23% | -28.3% (active) | -0.208% (active) | -14% (active)
Cc1ccc(Nc2nccc(N(C)c3ccc4c(C)n(C)nc4c3)n2)cc1S(N)(=O)=O | 14.3% | 3.61% (active) | -25.9% (active) | 30.9% | 18.8% | 45.2% | -34% (active) | -18.3% (active) | -30.1% (active) | 8.83% (active) | 25.7% | 25.7% | -2.51% (active) | 21.2% | 25.8% | 15.1% | -57% (active) | 34% | 5.93% (active)
Cc1nc(N)sc1-c1ccnc(Nc2ccc(N3CCOCC3)cc2)n1 | 44.7% | 25.5% | -11% (active) | 29.9% | 27.9% | 38.3% | 70.8% | 41.6% | 29.6% | 61.5% | 71.7% | 49.8% | 19.7% | 39.9% | 29.7% | 20.8% | 32.6% | 23% | 13.8%
CC(C)c1cc(CNc2nc(Nc3cc(C4CC4)[nH]n3)cc(N3CCN(C)CC3)n2)on1 | 6.83% (active) | 0.12% (active) | -64.2% (active) | 13.4% | 1.02% (active) | 4.54% (active) | -24.2% (active) | -63.5% (active) | -58.4% (active) | -13.9% (active) | 7.39% (active) | 9.72% (active) | -2.19% (active) | -16.4% (active) | 8.49% (active) | 4.85% (active) | -78.5% (active) | 8.07% (active) | 0.889% (active)
CC1(O)CC(c2nc(-c3ccc4ccc(-c5ccccc5)nc4c3)c3c(N)nccn23)C1 (centres undefined) | 21.1% | 5.34% (active) | 32% | 64.7% | 56.7% | 35.3% | 15% | 39.9% | 34.7% | 40.7% | 58.8% | 41.7% | 6.56% (active) | 42.6% | 31.7% | 10.1% | -3.83% (active) | 27.1% | 12.9%
Cn1cc(-c2ncnc3ccc(-c4cnc(Cl)c(NS(C)(=O)=O)c4)cc23)c2ccccc21 | 13.2% | 11.7% | -14.9% (active) | 27.7% | 24.4% | 20.1% | -14.6% (active) | -18.8% (active) | 9.88% (active) | 0.439% (active) | 11.7% | 21.7% | -5.34% (active) | -1.34% (active) | 13.3% | 10.6% | -42.7% (active) | 23.9% | 7.73% (active)
O=C1C=CC2(NN=C(c3ccccc3)N2c2cccc(Cl)c2)c2cccc(O)c21 (centres undefined) | 23.8% | 79.3% | 57.5% | 43.9% | 24.1% | 32.7% | -54.6% (active) | 3.48% (active) | 3.66% (active) | 35.8% | 76.2% | 41.6% | 33.3% | 118% | 45.6% | 90.7% | 89.1% | 70.9% | 67.6%
CN(C)C[C@@H]1CCn2cc(c3ccccc32)C2=C(C(=O)NC2=O)c2cn(c3ccccc23)CCO1 | -31.7% (active) | 0.848% (active) | -76.1% (active) | 15.3% | -70.8% (active) | 0.163% (active) | 22.5% | 43% | -70.1% (active) | -92.6% (active) | 30.5% | -59.7% (active) | -49.1% (active) | 11.5% | -89.9% (active) | -3.96% (active) | -4.95% (active) | -0.337% (active) | -4.3% (active)
COC(=O)[C@H](Cc1ccccc1)NC(=O)[C@@H](OC)[C@@H]1Cc2cc3cc(OC4CC(OC5CC(O)C(O)C(C)O5)C(O)C(C)O4)c(C)c(O)c3c(O)c2C(=O)[C@H]1OC1CC(OC2CC(OC3CC(C)(O)C(O)C(C)O3)C(O)C(C)O2)C(O)C(C)O1 (some centres undefined) | 5.61% (active) | 4.24% (active) | -86.8% (active) | 4.82% (active) | 2.62% (active) | -9.57% (active) | -78% (active) | -56.6% (active) | -18.2% (active) | -27% (active) | -2.04% (active) | 4.42% (active) | -7.79% (active) | 6.76% (active) | -8.69% (active) | 15.3% | -40.3% (active) | 4.07% (active) | -5.77% (active)
COC[C@@H](C)n1c(C2CCOCC2)nc2c1C1C=C(OC)C(c3c(C)noc3C)=CC1N=C2 (some centres undefined) | 30.7% | 17.4% | 2.03% (active) | 46.3% | 69% | 38.2% | 38.7% | 18.5% | 19.6% | 65.4% | 56.9% | 64.9% | 13.2% | 6.38% (active) | 41.2% | 41% | 18.6% | 50.8% | 59%
COc1cc(F)c(F)c(Nc2ccc(I)cc2F)c1NS(=O)(=O)C1(C[C@H](O)CO)CC1 | 26.9% | 5.42% (active) | 41% | 43% | 35.6% | 48.9% | 19.1% | -3.18% (active) | 11.9% | 3.06% (active) | 29.2% | 51% | 16.2% | 27.7% | 37.9% | 30.5% | -48% (active) | 67% | 43.2%
